Compound activity: PubChem, The Scripps Research Institute Molecular Screening Center
The full list was thinned out, with hits kept by preference.
TTR transcr act: activators of transthyretin transcription. SH-SY5Y TTR promoter Gaussia luciferase, luminescence; 100% = recombinant luciferase protein wells. activation, % at 16.7 µM. actives 1.3% (n = 92,000). AID 1117267;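 active means activation above the mean of all tested compounds plus 3 SD, cut at about 9.5% in these data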;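 further: cells exposed to compounds for one day before reading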
HuH7 TTR inh: decreases TTR transcription in HuH7 cells in activator counter-screen; shares compounds with TTR transcr act; HuH7 TTR promoter-Gaussia luciferase reporter, luminescence; inhibition, % at 16.7 µM; actives 4% (n = 1,100);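 active means average inhibition above the solvent-only control wells' mean plus 3 SD, cut at about 15% in these data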;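 further: inhibitors lower well luminescence so higher value means more inhibition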
TTR act confirm: human TTR transcription activation, confirmation. shares compounds with TTR transcr act. SHSY5Y TTR promoter Gaussia luciferase, luminescence; 100% = purified Lucia enzyme wells, no cells. activation, % at 16.7 µM. 1,100 tested, under 10 active;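 active means mean activation above a set limit taken from the earlier primary screen, cut at about 11% in these data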
Of the large screens only hits and unclear results are named; the others gave an inactive call (follow-up assays come after a bar, where shown).

CCOc1ccc(NC(=O)C2Cc3ccccc3CN2S(=O)(=O)CC)cc1 (centres undefined)	TTR transcr act 20 | HuH7 TTR inh inactive | TTR act confirm inactive
CCOC(=O)C1CCN(C(=O)COc2ccc3c(c2)OCO3)CC1	none
C[C@@H]1C(=O)O[C@@H]2CC34[C@H]5C[C@@H](C(C)(C)C)C36[C@H](OC(=O)[C@@H]6O)OC4(C(=O)O5)[C@@]12O (some centres undefined)	TTR transcr act 23 | HuH7 TTR inh inactive | TTR act confirm inactive
O=C(Cc1c(Cl)cccc1Cl)OCC(=O)N1CCN(C(=O)c2ccco2)CC1	none
COc1ccc(CN2CCN(Cc3cccc(Oc4ccccc4)c3)CC2)c(OC)c1OC	none
Cc1cc(=O)oc2cc(OCC#N)ccc12	none
CCC(=O)Nc1cccc(-c2csc(-c3ccccc3)n2)c1	none
Cn1cccc1C(=O)NC(=O)COC(=O)C12CC3CC(CC(O)(C3)C1)C2	TTR transcr act 11 | HuH7 TTR inh inactive | TTR act confirm inactive
O=C(CC[C@H]1O[C@@H](n2ccc(=O)[nH]c2=O)[C@H](O)[C@@H]1O)NCc1ccccc1	none
CCOC(=O)c1nn(-c2ccccc2)c(=O)cc1SC(C)C	none
Cn1c(CNC(=O)c2cccs2)n[nH]c1=S	none
Cn1c(NC(=O)c2ccccc2C(F)(F)F)cc(=O)n(C)c1=O	none
O=S(=O)(CC1NCCc2ccccc21)NCc1ccccc1 (centres undefined)	none
COCCCNC(=O)c1cc(S(=O)(=O)N2CCC3(CC2)OCCO3)ccc1F	none
CC(=O)c1cccc(NC(=O)c2c(-c3c(F)cccc3Cl)noc2C)c1	none
CN1C(=O)[C@H]2[C@@H](c3ccccc3)N[C@]3(CCCN(Cc4ccco4)C3=O)[C@H]2C1=O	TTR transcr act 10 | HuH7 TTR inh inactive | TTR act confirm inactive
Cc1c(C(=O)N2CCc3ccccc3C2)oc2ccc(S(=O)(=O)N3CCCCCC3)cc12	none
O=C(OCc1cn(Cc2ccc(F)cc2)nn1)N1CCCC1	none
O=C(Nc1ccc(F)cc1)Nc1c(-c2ccccc2)nc2ncccn12	none
COc1ccc(OC)c2[nH]c(=O)c(CCNC(=O)c3cccs3)cc12	none
O=C(NCc1ccc(Cl)cc1)O[C@H]1CC[C@@]23CCCN2C(=O)CCC[C@H]3C1	none
CC(=O)NC(C)c1cc(Cl)c2cccnc2c1O (centres undefined)	none
O=C(COC(=O)c1cccnc1Cl)Nc1cccc(S(=O)(=O)N2CCOCC2)c1	none
C[C@H](CO)N1C[C@H](C)[C@@H](CN(C)C(=O)NC2CCCC2)Oc2cc(Br)ccc2S1(=O)=O	TTR transcr act 18 | HuH7 TTR inh inactive | TTR act confirm inactive
Cc1cccc(NC(=O)c2ccc3c(c2)CCN3S(C)(=O)=O)c1	none
CCc1nnc(NC(=O)CSc2nnc(-c3ccccc3O)n2CC)s1	TTR transcr act 22.1 | HuH7 TTR inh inactive | TTR act confirm inactive
CCCOc1cccc(C2/C(=C(/O)c3ccc(OC)cc3)C(=O)C(=O)N2CCN(C)C)c1 (centres undefined)	none
O=C(COC(=O)c1cc(=O)[nH]c2ccccc12)NC1CCCCC1	TTR transcr act 12.2 | HuH7 TTR inh inactive | TTR act confirm inactive
S=c1[nH]nc(COc2ccccc2)n1/N=C/C=C/c1ccccc1	TTR transcr act 20 | HuH7 TTR inh inactive | TTR act confirm inactive
CC(C(=O)Nc1ccc(C#N)cc1)N(C)Cc1cccs1 (centres undefined)	none
Cc1ccsc1C(=O)OCC(=O)N(Cc1ccccc1)C(C)C	none
Cc1cc(NC(=O)CCC(=O)N(Cc2ccco2)C2(C(=O)NC3CCCC3)CCCCC2C)no1 (centres undefined)	none
S=c1[nH]nc(COc2ccccc2)n1/N=C/C=C/c1ccco1	none
Cc1ccc(CCNC(=O)C2CCC(CNc3c(N4CCCC4)c(=O)c3=O)CC2)cc1 (centres undefined)	none
Cc1cn([C@H]2C[C@H](O)[C@@H](CNCc3ccc(N4CCN(C)CC4)cc3F)O2)c(=O)[nH]c1=O	none
CC1(c2nnnn2Cc2ccccc2)CCCCC(=O)N1Cc1cccs1 (centres undefined)	none
C#CCOCCOCCOCCNc1nc(N2CCN(C(=O)[C@H]([C@@H](C)CC)n3cc(CCCCN)nn3)CC2)nc(N2CCN(C(=O)[C@H](Cc3ccc(O)cc3)n3cc(CCO)nn3)CC2)n1	none
CCOc1cc(CNCCN2CCOCC2)ccc1OCc1ccccc1Cl	TTR transcr act 27.3 | HuH7 TTR inh inactive | TTR act confirm inactive
CC(C)(C)c1ccc(C(=O)Nc2cc(Cl)ccc2C(=O)O)cc1	none
CCOc1ccc(OCC)c(NC(=O)C2CCCN(c3ncccn3)C2)c1 (centres undefined)	none
CCN1C(=O)[C@H]2[C@@H](c3ccc(OC)cc3)N[C@]3(CCCN(Cc4ccco4)C3=O)[C@H]2C1=O	none
Cc1cccn2cc(CCNC(=O)Cc3cccs3)nc12	none
O=C(CN1CCN(S(=O)(=O)c2ccc3c(c2)OCCO3)CC1)Nc1cccc(F)c1	none
CCOC(=O)c1c(C)n(C)c2ccc(OCCN(C)C)cc12	none
O=C(CN1CCc2ccccc21)Nc1ccc2c(c1)OCCCO2	none
Clc1ccccc1OCCCCN1CCCCC1	none
C[C@H]1[C@@H](NC(=O)c2ccc(C(C)(C)C)cc2)CC[C@@]23CCCN2C(=O)CCC[C@@H]13	none
O=C1CCC(CCc2nc3ccccc3[nH]2)(c2ccccc2)C(=O)N1 (centres undefined)	TTR transcr act 21 | HuH7 TTR inh inactive | TTR act confirm inactive
C[C@H](CO)N1C[C@H](C)[C@H](CN(C)C(=O)CC2CC2)Oc2cc(Br)ccc2S1(=O)=O	none
O=C(O)c1ccccc1SC1CC(=O)N(c2cccc3ccccc23)C1=O (centres undefined)	none
Cc1ccc(S(=O)(=O)N2CCCCC2)cc1NC(=O)c1cc(F)c(F)c(F)c1F	none
COc1ccc(/C=C/S(=O)(=O)NCC(C)C)c(CNC(=O)OC(C)(C)C)c1	none
COC(=O)[C@]12C[C@H](CC(=O)NCc3ccccc3)C(=O)N(Cc3ccco3)C1=C[C@H](C1CCCC1)O[C@@H]2C	none
Cn1nnnc1SC1CC(=O)N(c2ccccc2)C1=O (centres undefined)	none
O=c1[nH]cnc2c1ncn2-c1ccc(Cl)cc1	none
c1ccc(CCc2nc3ccccc3[nH]2)cc1	none
C[C@@H]1CN([C@H](C)CO)C(=O)CCCn2nncc2CO[C@H]1CN(C)C(=O)c1cc(-c2ccccc2)on1	none
C=CCOC(=O)C1C(=O)CC(C)(O)C(C(=O)OCC=C)C1c1ccc(N(C)C)cc1 (centres undefined)	TTR transcr act 25 | HuH7 TTR inh inactive | TTR act confirm inactive
CN1CCN(C(=S)Nc2ccc(S(N)(=O)=O)cc2)CC1	TTR transcr act 11 | HuH7 TTR inh inactive | TTR act confirm inactive
COc1ccc(CCN=C(N)NS(=O)(=O)c2ccc(C)c(C)c2)cc1OC	none
O=C(OCc1ccccc1)[C@H](Cc1ccccc1)NC(=O)[C@@H]1CC=C[C@@H]2CCN(Cc3ccccc3)C(=O)[C@@H]21	none
COc1ccc(NC(=O)CSCc2ccc(C#N)cc2)c(OC)c1	none
O=C(Oc1coc(CSc2ncccn2)cc1=O)c1ccc([N+](=O)[O-])cc1	none
CC1(C)OC2OC(COC(=O)c3ccc([N+](=O)[O-])cc3)C3OC(C)(C)OC3C2O1 (centres undefined)	none
Cc1c(C(=O)N2CCOCC2)oc2ccc(S(=O)(=O)N3CCCC3)cc12	none
CC1CCCCN1c1nnc(NC(=O)Cn2c(=O)oc3ccccc32)s1 (centres undefined)	TTR transcr act 19.3 | HuH7 TTR inh inactive | TTR act confirm inactive
O=C(c1ccccc1)N(C(=O)c1ccccc1)N1CCCC1	none
O=C(COc1ccc(-n2cnnn2)cc1)Nc1ccc(F)c(F)c1F	none
CCOC(=O)C1CCN(C(=O)CN(c2ccc3c(c2)OCO3)S(C)(=O)=O)CC1	TTR transcr act 18 | HuH7 TTR inh inactive | TTR act confirm inactive
CCCCN1CN2CCc3ccccc3C2CS1(=O)=O (centres undefined)	none
CCCCNC(=O)N1CCN(c2ccccc2OCC)CC1	none
